Of roughly 8,800 targets only a part is listed; those with a hit were picked by preference. About 0.5% of all pairs of compound and target were hits.
Legend:
Experiment in all cases: log2 fold change, soluble protein after heating vs DMSO (PISA); higher = thermal stabilisation; K562 lysate, 10 uM; active = over 0.2 and 3.5 SD of the protein, either way, in both replicates (recomputed)
[1] = compound: C[C@@H](Oc1cc(-c2cnn(C3CCNCC3)c2)cnc1N)c1c(Cl)ccc(F)c1Cl [crizotinib]
How it was run: (§1)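 Quantification was by TMTpro 16plex LC-MS/MS with equalised channel sums, applied to the supernatant after 21,000xg for 90 min. Samples were crude K562 extract at 1 mg/mL protein in PBS pH 7.4 with 1 mM MgCl2, treated with 10 μM compound for 30 min, heated for 3 min across 48°C-58°C, pooled and brought to 0.5% NP-40 at 4°C. Values are log-two fold changes in thermal stability relative to solvent controls, from duplicates.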

[2] = compound: C[C@H](Nc1ncnc2nc[nH]c12)c1cc2cccc(Cl)c2c(=O)n1-c1ccccc1 [duvelisib]
How it was run: as §1

[3] = compound: Cc1cc(Nc2cc(N3CCN(C)CC3)nc(Sc3ccc(NC(=O)C4CC4)cc3)n2)n[nH]1 [tozasertib]
How it was run: as §1

[4] = compound: Cc1ccc(-n2nc(C(C)(C)C)cc2NC(=O)Nc2ccc(OCCN3CCOCC3)c3ccccc23)cc1 [doramapimod]
How it was run: as §1

[5] = compound: Cc1nc(Nc2ncc(C(=O)Nc3c(C)cccc3Cl)s2)cc(N2CCN(CCO)CC2)n1 [dasatinib]
How it was run: as §1

[6] = compound: Cn1cc(-c2ccc3c(c2)CCN3C(=O)Cc2cccc(C(F)(F)F)c2)c2c(N)ncnc21
How it was run: as §1

[7] = compound: Cn1cc(CNCC2CCN(c3ncc(C(=O)NO)cn3)CC2)c2ccccc21 [quisinostat]
How it was run: as §1

[8] = compound: NC(=O)Nc1cc(-c2cccc(F)c2)sc1C(=O)N[C@H]1CCCNC1
How it was run: as §1

[9] = compound: CS(=O)(=O)N1CCN(Cc2cc3nc(-c4cccc5[nH]ncc45)nc(N4CCOCC4)c3s2)CC1 [pictilisib]
How it was run: as §1

[10] = compound: C[C@H](C1=CC=C(C=C1)C(=O)NC2=C3C=CNC3=NC=C2)N
How it was run: as §1

[11] = compound: Cc1cc(Nc2cc(CN3CCOCC3)c3nc(C)c(Cc4ccc(Cl)cc4F)n3n2)n[nH]1 [gandotinib]
How it was run: as §1

[12] = compound: Cc1ccc(NC(=O)c2ccc(CN3CC[C@H](N(C)C)C3)c(C(F)(F)F)c2)cc1Nc1nccc(-c2cncnc2)n1 [bafetinib]
How it was run: as §1

[13] = compound: Cc1cccc(CC(=O)N2CCc3c2ccc(-c2cn(C)c4ncnc(N)c24)c3F)n1
How it was run: as §1

[14] = compound: Cc1cn(-c2cc(NC(=O)c3ccc(C)c(Nc4nccc(-c5cccnc5)n4)c3)cc(C(F)(F)F)c2)cn1 [nilotinib]
How it was run: as §1

[15] = compound: Cc1nc(Nc2n[nH]c3c2CN(C(=O)N[C@H](CN(C)C)c2ccccc2)C3(C)C)c2sccc2n1
How it was run: as §1

[16] = compound: Cc1ncc(-c2ccnc(Nc3ccc(S(C)(=O)=O)cc3)n2)n1C(C)C
How it was run: as §1

[17] = compound: Cn1cncc1[C@@](N)(c1ccc(Cl)cc1)c1ccc2c(c1)c(-c1cccc(Cl)c1)cc(=O)n2C [tipifarnib]
How it was run: as §1

[18] = compound: NC1(c2ccc(-c3nc4ccn5c(=O)[nH]nc5c4cc3-c3ccccc3)cc2)CCC1
How it was run: as §1

[19] = compound: CS(=O)(=O)CCNCc1ccc(-c2ccc3ncnc(Nc4ccc(OCc5cccc(F)c5)c(Cl)c4)c3c2)o1 [lapatinib]
How it was run: as §1

[20] = compound: NC(=O)c1cnc(N[C@@H]2CCCC[C@@H]2N)nc1Nc1cccc(-n2nccn2)c1
How it was run: as §1

Measured: log2 fold change

TMEM154 (UniProt Q6P9G4)
inactive: [1] 0.035 | [2] 0.039 | [3] 0.03 | [4] -0.146 | [5] 0.058 | [6] 0.07 | [7] 0.103 | [8] -0.101

TPD52L2 isoform 3 (UniProt O43399)
UniProt O43399, sequence (O43399 whole entry, looked up): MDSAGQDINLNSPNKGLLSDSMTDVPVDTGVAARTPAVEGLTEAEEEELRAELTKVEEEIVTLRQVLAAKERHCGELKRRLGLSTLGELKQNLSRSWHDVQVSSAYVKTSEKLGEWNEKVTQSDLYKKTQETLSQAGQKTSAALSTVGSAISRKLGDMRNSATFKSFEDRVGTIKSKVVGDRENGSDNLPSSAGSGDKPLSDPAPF
inactive: [9] -0.112 | [10] -0.155 | [11] 0.377 | [12] -0.102 | [13] -0.124 | [14] 0.055 | [15] 0.035 | [16] 0.008 | [17] 0.134 | [18] 0.074

TEC (UniProt P42680)
UniProt P42680, sequence (P42680 whole entry, looked up): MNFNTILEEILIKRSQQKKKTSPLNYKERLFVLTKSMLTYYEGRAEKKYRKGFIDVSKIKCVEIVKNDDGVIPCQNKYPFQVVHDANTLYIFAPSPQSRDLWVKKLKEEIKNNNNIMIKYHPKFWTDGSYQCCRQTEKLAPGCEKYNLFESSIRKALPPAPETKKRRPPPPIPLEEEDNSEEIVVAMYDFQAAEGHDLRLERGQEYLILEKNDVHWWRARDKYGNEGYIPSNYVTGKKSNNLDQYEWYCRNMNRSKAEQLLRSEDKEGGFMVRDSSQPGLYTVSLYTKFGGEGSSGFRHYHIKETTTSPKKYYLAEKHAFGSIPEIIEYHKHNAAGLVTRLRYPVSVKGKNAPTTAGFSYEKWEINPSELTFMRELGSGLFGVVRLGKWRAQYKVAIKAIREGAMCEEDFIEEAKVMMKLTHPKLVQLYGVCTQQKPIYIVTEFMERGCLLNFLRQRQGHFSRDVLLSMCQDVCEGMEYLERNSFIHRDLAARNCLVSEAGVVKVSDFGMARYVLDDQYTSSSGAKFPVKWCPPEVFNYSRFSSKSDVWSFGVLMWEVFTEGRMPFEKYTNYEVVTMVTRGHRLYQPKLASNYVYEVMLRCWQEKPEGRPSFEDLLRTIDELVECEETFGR
inactive: [19] 0.007 | [3] -0.198 | [14] -0.047 | [15] 0.099 | [16] 0.019 | [17] 0.116 | [20] -0.039

TTLL12 (UniProt V9GY16)
inactive: [9] 0.058 | [1] 0.072 | [10] -0.169 | [11] 0.188 | [3] -0.087 | [4] -0.029 | [12] -0.187 | [13] 0.263 | [7] -0.436 | [8] -0.021 | [18] 0.039

TRIM3 (UniProt O75382)
UniProt O75382, sequence (O75382 whole entry, looked up): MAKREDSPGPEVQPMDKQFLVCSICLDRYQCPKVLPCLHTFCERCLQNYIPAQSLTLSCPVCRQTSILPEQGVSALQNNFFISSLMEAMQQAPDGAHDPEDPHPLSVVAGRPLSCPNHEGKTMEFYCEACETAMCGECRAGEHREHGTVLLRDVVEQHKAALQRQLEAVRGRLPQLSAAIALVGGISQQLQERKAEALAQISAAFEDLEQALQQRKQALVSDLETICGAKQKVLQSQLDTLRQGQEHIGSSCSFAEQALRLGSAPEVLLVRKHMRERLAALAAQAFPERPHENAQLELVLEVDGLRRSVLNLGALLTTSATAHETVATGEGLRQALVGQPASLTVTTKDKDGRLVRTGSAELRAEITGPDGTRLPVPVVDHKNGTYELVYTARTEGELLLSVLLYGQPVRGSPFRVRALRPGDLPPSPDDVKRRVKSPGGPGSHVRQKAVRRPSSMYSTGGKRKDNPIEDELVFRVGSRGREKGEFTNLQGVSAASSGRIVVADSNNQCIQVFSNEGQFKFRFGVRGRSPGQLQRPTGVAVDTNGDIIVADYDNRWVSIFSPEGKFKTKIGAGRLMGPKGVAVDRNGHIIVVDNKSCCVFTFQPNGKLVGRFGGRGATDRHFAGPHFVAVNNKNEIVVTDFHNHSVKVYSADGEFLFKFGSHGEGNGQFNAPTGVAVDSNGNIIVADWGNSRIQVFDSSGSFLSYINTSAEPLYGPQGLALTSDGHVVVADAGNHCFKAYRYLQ
inactive: [19] 0.009 | [3] -0.056 | [20] 0.623 | [18] 0.146

TGFBR1 isoform 2 (UniProt P36897)
inactive: [2] -0.004 | [3] 0.022 | [6] -0.03 | [18] -0.117

TXNIP (UniProt Q9H3M7)
UniProt Q9H3M7, sequence (Q9H3M7 whole entry, looked up): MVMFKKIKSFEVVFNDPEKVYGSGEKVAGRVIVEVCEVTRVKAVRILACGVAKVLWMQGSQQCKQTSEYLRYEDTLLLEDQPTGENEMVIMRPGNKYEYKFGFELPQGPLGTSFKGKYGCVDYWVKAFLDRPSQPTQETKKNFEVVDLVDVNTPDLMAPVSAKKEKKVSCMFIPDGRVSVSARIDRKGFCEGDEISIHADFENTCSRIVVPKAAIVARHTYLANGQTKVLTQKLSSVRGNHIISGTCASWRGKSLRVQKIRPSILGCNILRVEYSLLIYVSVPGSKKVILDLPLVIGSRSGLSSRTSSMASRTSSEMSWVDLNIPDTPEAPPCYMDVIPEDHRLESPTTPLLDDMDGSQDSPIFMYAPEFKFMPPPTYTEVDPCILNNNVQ
inactive: [9] 0.029 | [1] -0.045 | [10] 0.143 | [2] 0 | [11] -0.089 | [3] -0.015 | [4] 0.019 | [12] -0.042 | [13] -0.037 | [14] 0.091 | [15] 0.038 | [5] -0.023 | [16] -0.026 | [6] 0.012 | [7] -0.077 | [17] -0.022 | [8] 0.029 | [18] 0.005

TPM3 isoform 3 (UniProt P06753)
UniProt P06753, sequence (P06753 whole entry, looked up): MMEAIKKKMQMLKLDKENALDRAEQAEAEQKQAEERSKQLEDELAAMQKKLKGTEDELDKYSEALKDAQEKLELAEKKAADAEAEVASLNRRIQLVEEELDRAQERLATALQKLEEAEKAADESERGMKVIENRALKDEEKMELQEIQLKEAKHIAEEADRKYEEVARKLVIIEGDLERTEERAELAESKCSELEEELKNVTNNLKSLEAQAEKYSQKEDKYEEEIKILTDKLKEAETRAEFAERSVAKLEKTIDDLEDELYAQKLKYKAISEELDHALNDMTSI
inactive: [19] -0.009 | [1] 0.095 | [2] 0.011 | [11] 0.176 | [3] 0.143 | [4] 0.027 | [13] 0.202 | [5] 0.05 | [6] 0.106 | [7] 0.112 | [8] -0.09 | [20] 0.001 | [18] -0.035
active: [10] -0.411

UBAP2L isoform 1 (UniProt Q14157)
inactive: [9] -0.116 | [1] 0.376 | [4] -0.26 | [12] 0.56 | [14] -0.03 | [15] -0.081 | [16] 0.09 | [7] 0.613 | [17] -0.067 | [8] 0.081

TLK2 isoform 3 (UniProt Q86UE8)
UniProt Q86UE8, sequence (Q86UE8 whole entry, looked up): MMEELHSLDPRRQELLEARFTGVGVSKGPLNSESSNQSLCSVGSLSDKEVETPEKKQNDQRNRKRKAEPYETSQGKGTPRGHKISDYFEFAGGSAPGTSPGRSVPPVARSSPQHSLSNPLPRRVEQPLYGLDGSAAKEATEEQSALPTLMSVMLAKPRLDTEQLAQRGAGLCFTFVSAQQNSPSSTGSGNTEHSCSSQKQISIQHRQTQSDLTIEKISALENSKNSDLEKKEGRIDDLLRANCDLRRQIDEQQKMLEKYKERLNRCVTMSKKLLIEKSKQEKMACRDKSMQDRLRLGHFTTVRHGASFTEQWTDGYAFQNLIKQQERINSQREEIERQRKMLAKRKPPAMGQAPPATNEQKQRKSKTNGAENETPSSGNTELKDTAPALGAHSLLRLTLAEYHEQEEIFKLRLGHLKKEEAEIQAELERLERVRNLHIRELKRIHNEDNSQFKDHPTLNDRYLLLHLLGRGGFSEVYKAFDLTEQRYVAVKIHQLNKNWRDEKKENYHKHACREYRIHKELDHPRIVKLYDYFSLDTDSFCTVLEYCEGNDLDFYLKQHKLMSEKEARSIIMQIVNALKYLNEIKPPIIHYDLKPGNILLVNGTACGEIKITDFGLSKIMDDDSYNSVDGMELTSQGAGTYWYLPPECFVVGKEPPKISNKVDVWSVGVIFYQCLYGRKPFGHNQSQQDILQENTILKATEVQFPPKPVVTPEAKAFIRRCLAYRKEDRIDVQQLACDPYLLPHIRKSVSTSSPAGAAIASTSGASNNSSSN
inactive: [10] 0.012 | [11] 0.009 | [13] -0.101

TMEM132A isoform 2 (UniProt Q24JP5)
inactive: [19] -0.172 | [1] -0.237 | [10] -0.084 | [11] 0.077 | [3] 0.042 | [4] -0.163 | [13] 0.002 | [7] -0.022 | [8] 0.087 | [20] 0.724 | [18] -0.014

TUBA4A (UniProt C9JQ00)
inactive: [9] -0.2 | [10] -0.094 | [11] -0.142 | [12] -0.368 | [13] 0.228

TSPAN3 (UniProt O60637)
UniProt O60637, sequence (O60637 whole entry, looked up): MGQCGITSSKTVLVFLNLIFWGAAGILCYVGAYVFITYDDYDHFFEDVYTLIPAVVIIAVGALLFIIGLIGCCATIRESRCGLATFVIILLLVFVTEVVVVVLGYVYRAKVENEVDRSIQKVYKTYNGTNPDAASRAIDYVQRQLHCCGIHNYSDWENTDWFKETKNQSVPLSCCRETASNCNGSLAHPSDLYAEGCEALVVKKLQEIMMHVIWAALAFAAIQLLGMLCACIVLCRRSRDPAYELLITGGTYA
inactive: [19] -0.013 | [2] -0.058 | [11] -0.163 | [3] -0.01 | [13] -0.342 | [14] 0.004 | [15] -0.003 | [5] 0.118 | [16] -0.199 | [6] 0.033 | [17] -0.032 | [20] -0.098 | [18] 0.015
active: [10] 0.513

UBR4 isoform 4 (UniProt Q5T4S7)
inactive: [19] 0.146 | [2] -0.143 | [3] 0.079 | [5] -0.083 | [6] -0.158 | [20] -0.078 | [18] 0.049

TK1 (UniProt K7ERV3)
inactive: [9] -0.144 | [1] 0.075 | [10] -0.07 | [2] -0.021 | [11] 0.04 | [4] 0.041 | [12] -0.181 | [13] 0.01 | [14] -0.024 | [15] -0.134 | [5] -0.114 | [16] 0.086 | [6] 0.02 | [7] -0.059 | [17] 0.059 | [8] 0.122 | [18] -0.016
active: [3] 0.319

TMPO isoform 2 (UniProt P42167)
inactive: [9] 0.04 | [2] -0.041 | [3] -0.029 | [12] -0.026 | [5] -0.042 | [6] -0.072

UBAP2, A0A0D9SFI5
inactive: [1] -0.037 | [4] -0.056 | [7] 0.151 | [8] 0.111

UBAP2L (UniProt F8W726)
inactive: [19] -0.15 | [1] 0.098 | [4] -0.068 | [7] 0.11 | [8] 0.043 | [20] 0.099

TFPI isoform 2 (UniProt P10646)
UniProt P10646, sequence (P10646 whole entry, looked up): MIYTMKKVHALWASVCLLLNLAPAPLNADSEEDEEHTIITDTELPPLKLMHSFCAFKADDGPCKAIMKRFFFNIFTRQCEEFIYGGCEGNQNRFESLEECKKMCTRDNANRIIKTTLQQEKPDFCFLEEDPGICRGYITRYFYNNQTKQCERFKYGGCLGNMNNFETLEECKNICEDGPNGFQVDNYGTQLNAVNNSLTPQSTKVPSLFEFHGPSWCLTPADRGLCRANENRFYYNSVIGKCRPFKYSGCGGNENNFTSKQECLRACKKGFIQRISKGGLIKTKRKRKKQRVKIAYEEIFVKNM
inactive: [1] 0.045 | [4] -0.121 | [7] -0.087 | [8] 0.082

UCP2 (UniProt P55851)
UniProt P55851, sequence (P55851 whole entry, looked up): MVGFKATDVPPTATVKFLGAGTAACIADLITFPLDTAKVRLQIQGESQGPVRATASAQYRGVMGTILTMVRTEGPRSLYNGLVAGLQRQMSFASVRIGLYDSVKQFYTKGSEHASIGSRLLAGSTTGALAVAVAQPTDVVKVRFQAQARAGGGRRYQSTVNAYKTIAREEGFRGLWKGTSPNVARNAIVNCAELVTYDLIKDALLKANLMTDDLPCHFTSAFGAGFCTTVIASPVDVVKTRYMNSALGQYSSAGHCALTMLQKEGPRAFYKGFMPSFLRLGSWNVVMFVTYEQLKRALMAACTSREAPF
active: [1] -0.441
inactive: [4] -0.141 | [14] 0.144 | [15] -0.186 | [16] -0.137 | [7] -0.022 | [17] 0.142 | [8] 0.059

U2AF1L5 (UniProt P0DN76)
active: [10] -0.904
inactive: [19] 0.091 | [2] 0.021 | [11] 0.114 | [3] 0.207 | [13] 0.342 | [14] -0.033 | [15] 0.061 | [5] -0.012 | [16] 0.077 | [6] 0.026 | [17] -0.01 | [20] 0.009 | [18] -0.022

TCF3 (UniProt X6REB3)
inactive: [10] -0.081 | [11] 0.269 | [13] 0.105

TCF3 isoform 2 (UniProt P15923)
UniProt P15923, sequence (P15923 whole entry, looked up): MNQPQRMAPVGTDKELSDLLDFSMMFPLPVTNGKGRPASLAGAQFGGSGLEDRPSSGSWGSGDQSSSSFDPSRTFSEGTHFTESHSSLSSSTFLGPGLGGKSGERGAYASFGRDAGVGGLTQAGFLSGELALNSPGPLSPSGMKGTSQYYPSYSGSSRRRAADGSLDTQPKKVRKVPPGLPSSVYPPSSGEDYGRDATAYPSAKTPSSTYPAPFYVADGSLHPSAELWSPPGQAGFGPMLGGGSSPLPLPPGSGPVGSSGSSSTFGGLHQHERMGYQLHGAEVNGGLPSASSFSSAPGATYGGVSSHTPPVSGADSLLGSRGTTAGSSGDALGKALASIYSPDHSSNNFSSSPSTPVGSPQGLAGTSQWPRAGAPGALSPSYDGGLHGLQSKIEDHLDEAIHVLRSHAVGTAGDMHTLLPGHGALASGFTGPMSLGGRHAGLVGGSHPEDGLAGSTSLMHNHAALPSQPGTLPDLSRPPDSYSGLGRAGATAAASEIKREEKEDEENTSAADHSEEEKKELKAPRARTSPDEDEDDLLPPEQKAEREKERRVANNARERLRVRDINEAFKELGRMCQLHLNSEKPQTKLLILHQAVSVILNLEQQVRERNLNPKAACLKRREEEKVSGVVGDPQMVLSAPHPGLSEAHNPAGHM
inactive: [1] -0.048 | [4] 0.092 | [7] -0.05 | [8] -0.005 | [18] -0.068

TM2D3 (UniProt Q9BRN9)
UniProt Q9BRN9, sequence (Q9BRN9 whole entry, looked up): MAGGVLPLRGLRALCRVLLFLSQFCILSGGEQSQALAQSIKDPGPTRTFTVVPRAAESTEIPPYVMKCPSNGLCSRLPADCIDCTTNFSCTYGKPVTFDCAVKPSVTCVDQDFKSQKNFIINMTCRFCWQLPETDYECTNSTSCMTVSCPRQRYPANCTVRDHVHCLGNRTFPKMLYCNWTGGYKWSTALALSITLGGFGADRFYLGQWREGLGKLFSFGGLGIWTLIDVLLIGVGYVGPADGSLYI
inactive: [9] 0.069 | [11] 0.329 | [3] -0.075 | [12] 0.048 | [13] 0.348 | [18] -0.09
active: [10] -0.836

TRPM4 (UniProt Q8TD43)
inactive: [9] -0.085 | [1] 0.055 | [2] 0.042 | [11] 0.088 | [4] -0.111 | [12] -0.02 | [13] 0.25 | [5] -0.02 | [6] -0.099 | [7] -0.01 | [8] 0.111 | [18] 0.089
active: [10] -0.654

UBL5 (UniProt Q9BZL1)
UniProt Q9BZL1, sequence (Q9BZL1 whole entry, looked up): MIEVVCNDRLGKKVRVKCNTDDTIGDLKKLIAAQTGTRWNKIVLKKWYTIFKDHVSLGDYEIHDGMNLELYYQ
active: [7] 0.341
inactive: [9] -0.036 | [1] 0.072 | [10] -0.194 | [2] -0.042 | [11] 0.042 | [3] 0.138 | [4] 0.013 | [12] -0.034 | [13] 0.104 | [14] 0.028 | [15] 0.154 | [5] 0.036 | [16] 0.018 | [6] 0.027 | [17] 0.031 | [8] -0.149 | [18] -0.013

TJP1 (UniProt H0Y3R8)
inactive: [10] 0.068 | [11] -0.057 | [13] -0.063

TLE3 (UniProt H0YL70)
inactive: [2] 0.037 | [5] 0.077 | [6] 0.05

— the supplement of paper PMC10849652
